Shown are actives, neighbours in structure and some others; about 10% of the full set was active somewhere.
VP16 counter = VP16 counterscreen qHTS for inhibitors of ROR gamma transcriptional activity. hit rate 3.5% among 310,000. AID 2546, 2010. Potency, µM (titrated, usually from 53.6 µM), without a hit: at the highest dose activity, negative = inhibition, usual class: inhibitors. Drosophila S2 Gal4-VP16 UAS-luciferase, luminescence, 20 h;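 also: Gal4-VP16 expression switched on by copper sulfate through the metallothionein promoter; % is scaled to controls: 0 for no effect and ±100 for the full control effect; nearly all actives have a fitted effect of over 50% in size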
KB-V1 cytotox = qHTS assay for MDR1-selective chemotherapeutics: Primary screen using the drug-selected MDR subline cells KB-V1 | KB-V1 MDR cells viability, CellTiter-Glo, 72 h | Potency, µM (top dose mostly 46.1 µM), hits mostly cytotoxic | hit rate 3.4% among 400,000 | AID 1347076, 2019; also: % is scaled to controls: 0 for no effect and ±100 for the full control effect; nearly all actives have a fitted effect of over 60% in size
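Luminescent ATP read-out (CellTiter-Glo, 10 min) measures survival of drug-selected KB-V1 MDR cells after 72 h, 37 degrees C compound exposure. Medium: phenol-red-free DMEM, 10% FBS. Values from fitted concentration-response curves.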
KB-3-1 tox = qHTS assay for MDR1-selective chemotherapeutics: Primary screen using the parental adenocarcinoma cell KB-3-1 | KB-3-1 viability, CellTiter-Glo ATP luminescence, 72 h | Potency, µM (top dose mostly 46.1 µM), most hits filed as cytotoxic | hit rate 1.4% among 400,000 | AID 1347075, 2019; also: % is scaled to controls: 0 for no effect and ±100 for the full control effect; nearly all actives have a fitted effect of over 60% in size
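Cells are dispensed, compounds pinned in, plates held at 37 °C for 72 h, then CellTiter-Glo is added and luminescence read after 10 minutes. Cell line: parental KB-3-1 in phenol-red-free DMEM, 10% FBS.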
SW480 rerep = A quantitative high throughput screen for small molecules that induce DNA re-replication in SW480 colon adenocarcinoma cells; SW480 DNA re-replication, Hoechst DNA content imaging, 48 h; Potency, µM (series often up to 46.1 µM), for inactives: at the highest dose re-replication activation, most hits filed as activators; hit rate 1.8% among 340,000; also: % of control where 0% means no effect; nearly all actives have a fitted effect of over 55% in size
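Quantitative HTS format with DMSO vehicle controls; 48 hr drug incubation at 37 C, then 40 min Hoechst staining and scanning imager measurement at 405 nm excitation.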
RORg inh = qHTS for inhibitors of ROR gamma transcriptional activity; Drosophila S2 Gal4-RORgamma UAS-luciferase reporter, 20 h; Potency, µM (titrated, usually from 53.6 µM), for inactives: at the top dose activity change, negative = inhibition, most hits filed as inhibitors; hit rate 5.4% among 310,000; AID 2551, 2010; also: % is scaled to controls: 0 for no effect and ±100 for the full control effect; nearly all actives have a fitted effect of over 60% in size
Target sequence (P51450 whole entry, looked up, the tested form may be a part): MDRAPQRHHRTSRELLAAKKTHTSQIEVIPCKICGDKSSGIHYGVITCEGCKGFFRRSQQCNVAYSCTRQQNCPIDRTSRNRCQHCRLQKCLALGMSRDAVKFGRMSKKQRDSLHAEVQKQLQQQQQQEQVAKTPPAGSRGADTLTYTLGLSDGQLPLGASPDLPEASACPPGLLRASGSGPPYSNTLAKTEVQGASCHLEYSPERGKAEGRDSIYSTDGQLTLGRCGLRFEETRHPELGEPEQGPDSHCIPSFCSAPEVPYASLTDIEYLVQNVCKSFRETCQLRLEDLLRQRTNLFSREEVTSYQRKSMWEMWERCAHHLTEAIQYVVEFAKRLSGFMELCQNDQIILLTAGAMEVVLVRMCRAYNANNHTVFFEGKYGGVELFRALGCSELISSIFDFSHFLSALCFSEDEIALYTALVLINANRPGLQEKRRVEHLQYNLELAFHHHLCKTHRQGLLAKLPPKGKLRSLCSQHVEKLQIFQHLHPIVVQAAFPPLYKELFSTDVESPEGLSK
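Compounds are pin-transferred onto Drosophila Schneider cells expressing a copper-inducible Gal4–ROR gamma transactivation domain fusion. After 1 hr, copper sulfate is added to 700 uM final; luciferase is read 20 hr later.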
MCF10A rereplic = A quantitative high throughput screen for small molecules that induce DNA re-replication in MCF 10a normal breast cells; AID 624296, 2012; hit rate 2.9% among 350,000; Potency, µM (top dose mostly 46.1 µM), for the others: at the highest dose activity, positive = re-replication, usual class: activators; MCF 10A DNA re-replication, Hoechst nuclear intensity, 48 h; also: % of control where 0% means no effect; nearly all actives have a fitted effect of over 50% in size
An asterisk follows results filed as active; i = inactive; ? = inconclusive; nt = no result given; [ ] = dose if it differs, or a comment. Calls follow the shape of the dose curve; as a rule, active = well fitted curve in the direction sought with a large enough effect; inconclusive = small, poorly fitted or top-dose-only effect, or another doubt; inactive = no such curve, though single readings can be large; an effect the other way counts as inactive or inconclusive. Potency is read from the fitted curve at half-maximal effect.

SMILES	VP16 counter	KB-V1 cytotox	KB-3-1 tox	SW480 rerep	RORg inh	MCF10A rereplic
Cc1ccc(-c2csc3nc[nH]c(=S)c23)cc1	0.014µM*	?	?	?	0.025µM*	?
O=C1CCCc2cc3c(cc21)CC1(C3)Cc2cc3c(cc2C1)C(=O)CCC3	?	i	6.5µM*	5.8µM*	?	3.3µM*
CC(C)(C)c1ccc(-c2nnc(SC3CCOC3=O)n2Cc2ccccc2)cc1 (stereo not given)	?	i	i	4%	16µM*	0%
O=C(c1cc(-c2ccccc2O)on1)N1CCOCC1	3%	?	i	1%	5%	-2%
COCCCNc1oc(-c2cccs2)nc1S(=O)(=O)c1ccc(C)cc1	?	15µM*	i	-2%	?	-6%
Cc1ccc(N=c2c([N+](=O)[O-])nn(-c3ccccc3)n2O)c(C)c1	?	i	?	?	5%	10µM*
O=C(NCCCN1CCOCC1)NC1CCCCC1	-9%	i	i	?	-17%	-6%
O=C(c1ccc(-n2c(SCc3cc(F)ccc3F)nc3ccccc3c2=O)cc1)N1CCOCC1	0%	0.65µM*	?	?	37%	10%
CCOc1ccc2ccccc2c1C(=O)N1CCN(c2ccccc2)CC1	4%	4.1µM*	23µM*	?	13%	13µM*
CC(C)C(=O)Nc1cccc(COc2cccc(CN(Cc3ccccc3)C(=O)OC(C)(C)C)c2)c1	nt	?	?	4%	nt	1.8µM*
COc1ccc(/C=N/NC(=O)CSCC(=O)Nc2ccccc2)cc1	-16%	i	i	-15%	6%	3%
Cc1noc(C)c1-c1ccc2ncnc(NCc3ccc(C(F)(F)F)o3)c2c1	15%	nt	nt	nt	?	nt
O=C(OCc1ccccc1)[C@@H]1COC(c2ccc(Br)cc2)=N1	-19%	nt	nt	nt	6%	nt
CCN(CC)c1c(C)nc2ccc(C(=O)N3CCN(C(=O)c4ccco4)CC3)cn12	nt	i	i	nt	nt	nt
C[C@H]1CN([C@@H](C)CO)C(=O)Cc2cc(NC(=O)CCC(F)(F)F)ccc2O[C@H]1CN(C)S(C)(=O)=O	nt	i	i	2%	nt	2%
COc1ccc(-c2c(C)oc3ccc(C)cc23)cc1	0%	i	i	13%	-10%	?
CCCNC(=O)C1(C)CCCN(C(=O)CN2C(=O)c3ccccc3C2=O)C1 (stereo not given)	nt	i	i	nt	nt	nt
CC(C)(C)OC(=O)C[C@H]1C/C=C\C[C@@H](CC(=O)NCCO)C(=O)N[C@H](C(C)(C)C)COC1=O	nt	i	i	0%	nt	-4%
COc1ccc(/C=C/c2nnc(NC(=O)CSc3ccc(C)cc3)s2)cc1	?	i	?	?	?	8.2µM*
COc1cccc(N2C(=O)CSC23C(=O)N(Cc2ccccc2)c2ccccc23)c1 (stereo not given)	nt	?	i	nt	nt	nt

Screening data (PubChem BioAssay)
